SMILES strings stand for the structures. This is one part of the list. The source made the active and inactive calls. Rule as the data show it: active = activation above about 18%; inactive = the rest.

In the assay the target is Mu-type opioid receptor (Homo sapiens) + Delta-type opioid receptor (Homo sapiens) (UniProt P35372+P41143). The assay is described as follows: agonists of MOR-DOR heterodimerization, confirmation, cell-based, luminescence (AID 504904).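 Also: 0% = vehicle-treated cells and 100% = reference agonist.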 The following applies: cells, luminescence complementation, at 9.3 µM, hits give high values.
Chain of Mu-type opioid receptor (Homo sapiens) + Delta-type opioid receptor (Homo sapiens) (P35372 whole entry, looked up): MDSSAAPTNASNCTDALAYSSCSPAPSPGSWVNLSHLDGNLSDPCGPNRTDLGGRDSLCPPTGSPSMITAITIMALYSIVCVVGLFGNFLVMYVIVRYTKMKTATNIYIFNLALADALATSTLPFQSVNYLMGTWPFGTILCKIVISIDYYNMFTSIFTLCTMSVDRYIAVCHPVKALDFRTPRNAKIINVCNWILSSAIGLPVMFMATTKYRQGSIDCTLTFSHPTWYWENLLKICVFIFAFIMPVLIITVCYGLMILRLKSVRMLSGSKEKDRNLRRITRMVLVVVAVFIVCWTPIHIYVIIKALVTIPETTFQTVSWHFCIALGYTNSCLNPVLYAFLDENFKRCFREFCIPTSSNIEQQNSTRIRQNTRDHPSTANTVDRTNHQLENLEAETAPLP
Chain of Mu-type opioid receptor (Homo sapiens) + Delta-type opioid receptor (Homo sapiens) (P41143 whole entry, looked up): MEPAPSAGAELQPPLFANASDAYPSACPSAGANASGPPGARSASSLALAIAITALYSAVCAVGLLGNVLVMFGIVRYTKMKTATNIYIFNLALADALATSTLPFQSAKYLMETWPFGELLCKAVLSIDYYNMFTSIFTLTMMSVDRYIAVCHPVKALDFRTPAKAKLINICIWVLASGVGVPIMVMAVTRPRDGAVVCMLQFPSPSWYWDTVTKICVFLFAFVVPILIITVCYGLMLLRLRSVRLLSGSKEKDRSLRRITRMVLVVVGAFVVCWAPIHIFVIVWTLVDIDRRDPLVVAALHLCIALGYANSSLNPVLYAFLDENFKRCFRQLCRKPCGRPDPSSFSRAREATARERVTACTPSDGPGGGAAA
With `COC1C(O)C(C)OC(OC2CCC3(C=O)C(CCC4C3CCC3(C)C(C5=CC(=O)OC5)CCC43O)C2)C1O` (centres undefined), the activation is 51.8% (active).
The figure for `CCOC(=O)C1(CCc2ccccc2)CCN(Cc2ccco2)CC1` is 41.4% (active); for `C[C@]12CC[C@H](O)C[C@H]1CC[C@@H]1C2CC[C@]2(C)[C@@H](C3=CC(=O)OC3)[C@@H](O)C[C@]12O` (some centres undefined) it is -3.86% (inactive).
To `CCC1(C)CC(CCNCc2ccc(N(C)C)cc2)(c2ccc(F)cc2)CCO1` (centres undefined) belongs 137% (active).

Values taken from PubChem BioAssay AID504904 (The Scripps Research Institute Molecular Screening Center, 2011).
